HADH2 inhib – qHTS Assay for Inhibitors of HADH2 (Hydroxyacyl-Coenzyme A Dehydrogenase, Type II) | 3-hydroxyacyl-CoA dehydrogenase type-2 (Homo sapiens), Q99714 | recombinant HADH2, NADH fluorescence, beta-hydroxybutyryl-CoA | Potency, µM (series often up to 57.1 µM), without a hit: top-dose activity change, negative = inhibition, actives largely listed as inhibitors | 73,000 compounds, 3.4% hits | AID 886, 2007; also: potency is read from the fitted curve at half-maximal effect; % is scaled to controls: 0 for no effect and ±100 for the full control effect; nearly all actives have a fitted effect of over 60% in size
Target sequence (Q99714 whole entry, looked up, one chain of several): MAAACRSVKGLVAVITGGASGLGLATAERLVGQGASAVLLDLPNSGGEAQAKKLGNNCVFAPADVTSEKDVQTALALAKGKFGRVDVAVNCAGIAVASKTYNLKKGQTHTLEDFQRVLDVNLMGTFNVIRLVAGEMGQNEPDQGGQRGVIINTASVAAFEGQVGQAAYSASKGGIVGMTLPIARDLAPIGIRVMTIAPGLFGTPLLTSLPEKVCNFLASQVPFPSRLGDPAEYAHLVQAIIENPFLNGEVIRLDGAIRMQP
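Read-out: 360 nm excitation, 450 nm emission, kinetic over 4 min. Conditions: His-tagged human HADH2 20 nM, pH 9.0 Tris with Tween-20, 1 mM NAD+, 90 uM beta-hydroxybutyryl-CoA.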
HSD17B inhib – qHTS Assay for Inhibitors of HSD17B4, hydroxysteroid (17-beta) dehydrogenase 4; 3-hydroxyacyl-CoA dehydrogenase type-2 (Homo sapiens), Q99714; recombinant HSD17B10, NADH fluorescence kinetic; Potency, µM (doses to about 57.1 µM), for the others: top-dose activity change, negative = inhibition, hits mostly inhibitors; 75,000 compounds, 7.6% hits; AID 893, 2007;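 also: the protocol describes HADH2 (HSD17B10) and not the HSD17B4 of the title; potency is read from the fitted curve at half-maximal effect; % is scaled to controls: 0 for no effect and ±100 for the full control effect; nearly all actives have a fitted effect of over 70% in size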
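Enzyme plus compound, 15 min room temperature; substrate mix added (NAD+ 1 mM, beta-hydroxybutyryl-CoA 90 uM final); plates read kinetically for NADH fluorescence. HADH2 was His-tagged, E. coli-derived, 20 nM.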
AID923 – qHTS Assay for Allosteric/Competitive Inhibitors of Caspase-1: Spectroscopic Profiling in AFC Spectral Region; compound fluorescence, AFC spectral region (405/520 nm); 75,000 compounds, 1.1% hits; Potency, µM (top dose mostly 57.5 µM), for the others: at the top dose fluorescence increase, hits mostly activators; also: potency is read from the fitted curve at half-maximal effect; 0% is about no effect
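Titrations up to 57 uM read every 20 sec for 3 min (405/520 nm) with 50 nM caspase 1 and 5 uM Ac-WEHD-AFC, pH 7.5 HEPES buffer. Fluorescence-vs-time intercept gave baseline, scaled against on-plate AFC standard.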
A350 fluor – qHTS Assay for Spectroscopic Profiling in A350 Spectral Region; max dye-equivalent concentration, M; AID 590, 2007; 59,000 compounds, 11% hits; Compound autofluorescence, 340/450 nm, Alexa 350 dye-equivalents; hits give high values; in the data active = max dye-equivalent concentration above about 10 nM; inconclusive = mostly about 1.1 nM to 9.6 nM
4-MU autofl – qHTS Assay for Spectroscopic Profiling in 4-MU Spectral Region; compound autofluorescence, 340/450 nm, 4-MU equivalents; hits give high values; max dye-equivalent concentration, M; 59,000 compounds, 11% hits; in the data active = max dye-equivalent concentration above about 10 nM; inconclusive = mostly about 1.1 nM to 9.6 nM
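Compounds in 100 mM Tris, pH 8.0, sat 15 min at room temperature before fluorescence was read at 340 nm excitation/450 nm emission; a per-plate six-point 4-MU standard curve converted signals to dye-equivalent concentration at each compound concentration.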
CRE Fsk mod – Cell signaling CRE-BLA (Fsk stim); CHO CRE-bla reporter (cAMP response element driving beta-lactamase), forskolin EC10, beta-lactamase ratio; Potency, µM (highest dose often 38.2 µM), for inactives: top-dose activity change, negative = inhibition, usual class: activators; 71,000 compounds, 2.5% hits; AID 662, 2007; active = well fitted activation curve with a large enough effect in the signal ratio, with a control signal flat, not every such curve was filed as active; inconclusive = small, poorly fitted or top-dose-only effect, or effect the other way, or a change in a side signal; the % refers to the signal ratio; also: potency is read from the fitted curve at half-maximal effect; % of control where 0% means no effect
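qHTS titration format; CRE-bla CHO reporter; stimulus EC10 NKH 477, a water-soluble forskolin. Read: CCF4 460/530 nm ratio. Potency expressed as AC50 for activators or inhibitors.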
Numbers without * were called inactive; i = inactive; ? = inconclusive; . = no result given; [ ] = dose if it differs, or a comment. This is a sample that favours compounds with a hit; in the whole collection about 14% have one here. Unless noted, calls follow the shape of the dose curve; as a rule, active = well fitted curve in the direction sought with a large enough effect; inconclusive = small, poorly fitted or top-dose-only effect, or another doubt; inactive = no such curve, though single readings can be large; an effect the other way counts as inactive or inconclusive.

SMILES	HADH2 inhib	HSD17B inhib	AID923	A350 fluor	4-MU autofl	CRE Fsk mod
COC(=O)c1cccc(C23CC4(C2)[C@H](CN(CC2CCCCC2)[C@@H]4c2ccccc2)C3c2ccc(C(F)(F)F)cc2)c1 (stereo not given in full)	.	-5.3%	-0.9%	.	.	.
COC(=O)c1ccc(S(=O)(=O)N(Cc2cc3cc4c(cc3[nH]c2=O)OCO4)C2CCCCC2)cc1	9.3%	?	3.9%	5.03e-08M*	5.53e-08M*	-2.2%
COCCn1c(Sc2ccc(C)cc2)nc2c1c(=O)[nH]c(=O)n2C	0.7%	12.6%	-0.2%	i	i	5.4%
Cc1noc(C)c1COC(=O)COc1ccc2c(C)cc(=O)oc2c1	19.6%	191.4%	1.0%	1.62e-08M*	1.64e-08M*	7.9%
COc1cccc2sc(Nc3nnc(-c4cccs4)o3)nc12	-7.0%	?	4.7%	5.16e-08M*	3.52e-08M*	?
CCn1c(SCC(=O)O)nc2sc3c(c2c1=O)CCC3	.	.	.	i	i	.
COc1ccc(C(=O)CC(=O)c2c(O)cc(OC)cc2OC)cc1	-2.5%[11.4 µM]	4.3%[11.4 µM]	1.4%[11.5 µM]	.	.	.
COC(=O)Cc1c(C)nc2nc(-c3ccc(OC)cc3)[nH]n2c1=O	?	31.6µM*	0.6%	i	i	2.2%
CCOC(=O)N1CCN(c2cc(=O)n(Cc3ccc(F)cc3)c(=O)[nH]2)CC1	-9.6%	-4.7%	0.1%	i	i	20.9%
CCC(=O)Nc1nc2ccccc2n1CCN(C)C	.	.	.	3.03e-08M*	2.56e-08M*	.
COc1ccc(NC(=O)N2CC[C@@]3(CCCN(S(C)(=O)=O)C3)C2)cc1	-6.6%	-1.2%	15.5%	i	i	1.3%
O=C(Cc1ccccc1)NCc1nc2ccccc2[nH]1	3.7%	14.8%	-2.1%	i	i	2.8%
CC(C)N1C[C@@]23C=C[C@@H](O2)C(C(=O)OCc2ccccc2)[C@H]3C1=O (stereo not given in full)	24.7%	1.9%	0.4%	4.6e-08M*	3.43e-08M*	0.9%
COc1ccc2c(c1)c1ncn(Cc3ccco3)c(=O)c1n2C	31.6µM*	25.1µM*	-0.2%	1.06e-06M*	1.28e-06M*	1µM*
Cc1cc2oc(=O)cc(CN3CCCc4ccccc43)c2cc1C	1.8%	-10.7%	0.3%	i	i	-18.4%
CCn1c(SCC(=O)N2CCCC2)nnc1-c1ccc(S(=O)(=O)N2CCCCCC2)cc1	8.2%	8.1%	0.6%	i	i	-4.8%
CCOc1ccc2[nH]cc(C(=O)N3CCN(CC)CC3)c(=O)c2c1	-27.6%	25.1µM*	2.8%	1.56e-08M*	1.63e-08M*	-0.8%
O=C(c1ccccc1)c1ccc(N2CCNCC2)cc1	-26.5%	?	-0.9%	1.96e-08M*	3.29e-08M*	1.8%
CN1CCCN=C1/C=C\c1cccs1	-6.2%[25.6 µM]	-2.7%[25.6 µM]	3.6%[25.7 µM]	i	i	-3.9%[17.1 µM]
COC(=O)NC(/C=C/c1ccccc1)[C@]1(C(C)=O)CCCC1=O (stereo not given in full)	-11.2%[11.4 µM]	-4.4%[11.4 µM]	-0.9%[11.5 µM]	.	.	.
CCOc1nc(-c2ccccc2)ccc1-c1noc(-c2ccco2)n1	25.1µM*	25.1µM*	2.4%	i	i	15.3%
O=S(=O)(NCCOCC(F)(F)F)c1ccc2oc3ccccc3c2c1	0.8%	-2.2%	-0.5%	i	i	-7.7%
CCCCSc1c(C)c2cc3c(cc2[nH]c1=O)OCO3	6.4%	15.8µM*	-0.5%	8.52e-08M*	6.9e-08M*	-6.5%
C[C@@H]1c2ccccc2Cn2cc3c(c21)C(=O)c1cccc(OP(=O)(O)OCc2ccccc2)c1C3=O	3.16µM*	?	8.2%[11.5 µM]	2.7e-08M*	2.82e-08M*	-9.7%[7.6 µM]

High-throughput results: PubChem, National Center for Advancing Translational Sciences (NCATS)
